# From PubChem BioAssay
# Active and inactive are the calls of the source. Unless noted, how the calls were made is not given here.
# How the values were obtained:
# [1] = A549 cell viability effects, profiling panel, calcein-AM fluorescence, 48 h, basal (AID 1162); conditions: higher = more signal; further: test concentration not given here
# [2] = adipocyte viability effects, profiling panel, cell-based, 3T3-L1 adipocytes, calcein-AM fluorescence, 48 h, basal (AID 1163); conditions: 3T3-L1 adipocytes viability, higher = more signal; further: test concentration not given here
# [3] = HepG2 cell viability effects, profiling panel, calcein-AM fluorescence, 48 h, basal (AID 1164); conditions: higher = more signal; further: test concentration not given here
# [4] = MM1S cell viability effects, profiling panel, calcein-AM fluorescence, 48 h, basal (AID 1165); conditions: higher = more signal;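 further: viability of MM1S multiple myeloma cells under basal unstimulated conditions; test concentration not given here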
# [5] = basal RPMI8226 viability, no added stimulus, profiling panel, cell-based, calcein-AM fluorescence, 48 h, PK04 Diversity Set (AID 1166); conditions: RPMI8226 myeloma viability, higher = more signal;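 further: cells grown under basal conditions without added stimulus; test concentration not given here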
# [6] = basal HepG2 mitochondrial membrane potential changes, profiling panel, cell-based, JC-1 fluorescence, 24 h, 100 nL compound (AID 1167); conditions: higher = more signal; further: test concentration not given here
# [7] = basal 3T3-L1 adipocyte mitochondrial potential changes, profiling panel, cell-based, JC-1 fluorescence, 3T3-L1 adipocytes, 24 h, 100 nL compound (AID 1168); conditions: JC-1 mitochondrial fluorescence, higher = more signal, called active from +8 up or from −8 down; further: test concentration not given here
# [8] = basal RPMI8226 mitochondrial membrane potential changes, profiling panel, cell-based, JC-1 fluorescence, 24 h, 100 nL compound (AID 1169); conditions: RPMI8226 myeloma, JC-1 mitochondrial potential fluorescence, higher = more signal; further: test concentration not given here
# [9] = basal MM1S mitochondrial membrane potential changes, profiling panel, cell-based, JC-1 fluorescence, 24 h, 100 nL compound (AID 1170); conditions: higher = more signal; further: test concentration not given here
# [10] = A549 lung cancer cell viability effects, profiling panel, resazurin fluorescence, 24 h, PK04 Diversity Set (AID 1171); conditions: higher = more signal, called active from +8 up or from −8 down; further: test concentration not given here
# [11] = HepG2 liver cancer cell viability effects, profiling panel, resazurin fluorescence, 24 h, PK04 Diversity Set (AID 1172); conditions: higher = more signal; further: test concentration not given here
# [12] = basal S. cerevisiae growth modulation, no modifier, primary screen, OD600, strain BY4716, 24 h, basal condition (AID 1173); conditions: OD600, 24 h, higher = more signal, called active from +8 up or from −8 down
# [13] = MM1S myeloma cell viability, profiling panel, resazurin fluorescence, basal, 24 h, PK04 Diversity Set (AID 1174); conditions: higher = more signal, called active from +8 up or from −8 down;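 further: MM1S multiple myeloma cell line; test concentration not given here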
# [14] = biological target: Dihydroorotate dehydrogenase (quinone), mitochondrial (Plasmodium falciparum (isolate 3D7)) (UniProt Q08210); test: PfDHODH enzyme inhibitors, primary screen, biochemical, C-terminal His tag, absorbance 600 nm (AID 1175); conditions: DCIP absorbance 600 nm, higher = more signal, called active from +8 up or from −8 down;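 further: recombinant parasite enzyme with a five histidine tag at its C terminus; test concentration not given here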
# [15] = P. aeruginosa biofilm formation inhibitors, primary screen, strain PAO1, LB-PBS medium, absorbance 600 nm (AID 1176); further: test concentration not given here; conditions: P. aeruginosa PAO1 growth/biofilm, A600, 12 h; higher = more signal
# [16] = S. cerevisiae RM11-1a growth modifiers, primary screen, strain RM11-1a, OD600, basal, 24 h (AID 1177); conditions: OD600, 24 h, higher = more signal, called active from +8 up or from −8 down;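 further: cultures grown under basal conditions with no added stressor; test concentration not given here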
# [17] = E. coli acrAB mutant growth effects, primary screen, E. coli filamentation inducers, strain DRC39, OD650, 24 h (AID 1178); conditions: higher = more signal, called active from +8 up or from −8 down;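 further: growth measured as culture turbidity by optical density at 650 nm; test concentration not given here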
# [18] = E. coli acrAB mutant growth effects, primary screen, E. coli filamentation inducers, strain DRC39, OD650, 48 h (AID 1179);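 further: screen aims at cell division blockers that make cells filament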; conditions: E. coli DRC39 delta-acrAB growth, higher = more signal, called active from +8 up or from −8 down
# [19] = RPMI8226 myeloma cell viability, profiling panel, resazurin fluorescence, basal, 24 h, PK04 Diversity Set (AID 1180); conditions: higher = more signal;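 further: RPMI8826 multiple myeloma cell line at 5000 cells per well; test concentration not given here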
# [20] = biological target: E3 ubiquitin-protein ligase XIAP (Homo sapiens) (UniProt P98170); test: XIAP binders, primary screen, biophysical, small-molecule microarray, fluorescence 635 nm (AID 1181); conditions: small-molecule microarray binding, higher = more signal;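 further: score merges 667 nm emission and signal to noise over triplicate slides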
# E3 ubiquitin-protein ligase XIAP (Homo sapiens), sequence (P98170 whole entry, looked up): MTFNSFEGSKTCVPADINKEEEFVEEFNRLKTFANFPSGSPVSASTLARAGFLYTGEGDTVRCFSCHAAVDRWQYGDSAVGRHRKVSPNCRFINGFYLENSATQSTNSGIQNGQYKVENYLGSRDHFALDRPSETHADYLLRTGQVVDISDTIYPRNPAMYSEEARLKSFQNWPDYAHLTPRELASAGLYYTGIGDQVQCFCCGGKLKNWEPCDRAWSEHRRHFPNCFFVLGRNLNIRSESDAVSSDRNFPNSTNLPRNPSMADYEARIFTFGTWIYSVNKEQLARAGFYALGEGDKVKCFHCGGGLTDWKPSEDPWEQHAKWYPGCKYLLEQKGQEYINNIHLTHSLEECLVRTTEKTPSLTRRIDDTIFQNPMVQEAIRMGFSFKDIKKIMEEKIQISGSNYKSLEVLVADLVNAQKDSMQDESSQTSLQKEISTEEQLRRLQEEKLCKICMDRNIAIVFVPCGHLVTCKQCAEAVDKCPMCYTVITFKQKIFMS
# Dihydroorotate dehydrogenase (quinone), mitochondrial (Plasmodium falciparum (isolate 3D7)), sequence (Q08210 whole entry, looked up): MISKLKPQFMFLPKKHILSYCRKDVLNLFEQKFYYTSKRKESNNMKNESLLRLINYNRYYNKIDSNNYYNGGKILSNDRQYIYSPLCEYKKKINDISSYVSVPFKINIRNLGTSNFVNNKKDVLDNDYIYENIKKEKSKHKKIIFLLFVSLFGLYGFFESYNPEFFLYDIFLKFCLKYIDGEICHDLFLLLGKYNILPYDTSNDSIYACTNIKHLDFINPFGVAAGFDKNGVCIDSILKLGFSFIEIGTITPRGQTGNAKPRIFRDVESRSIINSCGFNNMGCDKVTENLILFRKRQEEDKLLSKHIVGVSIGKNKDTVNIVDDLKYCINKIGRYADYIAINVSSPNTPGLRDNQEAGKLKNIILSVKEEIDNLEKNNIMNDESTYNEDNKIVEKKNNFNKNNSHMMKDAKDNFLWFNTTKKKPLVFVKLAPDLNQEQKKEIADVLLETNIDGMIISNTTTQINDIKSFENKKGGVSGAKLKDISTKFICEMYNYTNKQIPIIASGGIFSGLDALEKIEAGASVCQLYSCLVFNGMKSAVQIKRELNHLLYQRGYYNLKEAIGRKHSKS
SMILES,z-score [1],z-score [2],z-score [3],z-score [4],z-score [5],z-score [6],z-score [7],z-score [8],z-score [9],z-score [10],z-score [11],z-score [12],z-score [13],composite z-score [14],z-score [15],z-score [16],z-score [17],z-score [18],z-score [19],composite z-score [20]
O=C1C[C@@](C(=O)O)(c2ccc([N+](=O)[O-])cc2)[C@@H](c2ccc(CO)cc2I)N1C1CCCCC1,1.05,1.32,0.279,-3.6,-3.61,0.053,-0.962 (inactive),-0.826,-1.86,0.597 (inactive),0.0536,-5.06 (inactive),-1.62 (inactive),-1.68 (inactive),1.16 (inactive),-1.01 (inactive),1.39 (inactive),0.466 (inactive),-1.57,-0.289
CCCNC(=O)[C@@]1(C)c2ccccc2C(=O)N(Cc2cc(F)cc(C(F)(F)F)c2)[C@H]1c1ccc(CO)cc1,-0.575,0.237,-0.14,-0.0049,1.18,2.08,0.224 (inactive),0.795,-0.749,1.79 (inactive),1.08,-0.769 (inactive),1.16 (inactive),0.134 (inactive),-0.164 (inactive),0.196 (inactive),0.249 (inactive),0.113 (inactive),1.63,-0.181
C[n+]1ccc2ccc(O)cc2c1,-0.274,0.509,-1.33,0.653,-1.91,-0.774,-0.917 (inactive),1.03,-0.723,-0.733 (inactive),0.0027,-1.06 (inactive),0.242 (inactive),-0.843 (inactive),-0.131 (inactive),0.582 (inactive),0.0452 (inactive),-0.0896 (inactive),-0.654,0.473
C=CCN1C(=O)[C@@]2(O[C@@H](CCO)[C@H]([Si](C)(C)c3ccc(OC)cc3)[C@H]2C)c2cc(N3C(=O)COc4ccccc43)ccc21,-3.41,-0.967,-4.72,-2.74,-4.33,-2.17,2.78 (inactive),-1.01,-2.24,-5.02 (inactive),-6.28,0.445 (inactive),-8.85 (active),0.428 (inactive),-0.258 (inactive),3.31 (inactive),1.09 (inactive),0.338 (inactive),-6.27,-0.031
COc1ccc([Si](C)(C)[C@@H]2[C@@H](CCO)O[C@]3(C(=O)N(Cc4ccc(N5C(=O)c6cccc7cccc5c67)cc4)c4ccccc43)[C@H]2C)cc1,-0.35,-0.903,-3.63,-1.6,-4.12,0.00779,1.89 (inactive),-1.11,-1.15,-1.43 (inactive),-0.454,0.338 (inactive),-0.898 (inactive),-0.774 (inactive),1.51 (inactive),3.87 (inactive),1.68 (inactive),1.19 (inactive),-4.48,0.0623
CN(C)CCCC[C@@H]1NC(=O)[C@@H]2C[C@H](C(=O)NCCCCCN)[C@H](c3ccc(O)cc3)N2C1=O,0.635,0.177,-0.0772,0.189,-0.115,1.25,0.665 (inactive),-0.286,-0.592,-0.475 (inactive),-0.24,-0.235 (inactive),-0.507 (inactive),-1.33 (inactive),-0.0491 (inactive),-0.361 (inactive),0.591 (inactive),1.09 (inactive),-0.948,-0.134
C=CCNC(=O)[C@@H]1[C@H]2C(=O)O[C@H](c3ccccc3)[C@H](c3ccccc3)N2[C@H](c2ccccc2OCCO)[C@@]12C(=O)N(C(=O)OCCOC)c1ccc(C#CCC(C(=O)OC)C(=O)OC)cc12,0.136,-0.609,-0.592,-0.794,-1.57,0.408,0.618 (inactive),-0.802,-1.35,1.31 (inactive),0.865,2.2 (inactive),-1.69 (inactive),-2.24 (inactive),3.54 (inactive),1.62 (inactive),0.275 (inactive),-0.418 (inactive),-0.11,0.666
O=S(=O)(NCCCO)c1ccc(Br)cc1,0.819,-0.307,0.492,0.704,1.24,0.76,0.371 (inactive),0.514,-0.722,-0.285 (inactive),0.304,-0.476 (inactive),0.261 (inactive),-1.62 (inactive),-0.236 (inactive),-0.482 (inactive),1.68 (inactive),2.3 (inactive),0.461,0.0441
O=C1c2ccccc2[C@@]2(Cc3ccccc3N(Cc3ccccc3)C2=O)[C@H](c2ccc(CO)cc2)N1Cc1ccccc1C(F)(F)F,0.74,1,1.22,0.166,0.816,1.28,0.084 (inactive),-0.0385,0.29,-1.16 (inactive),-0.897,-0.614 (inactive),-1.28 (inactive),-4.41 (inactive),0.127 (inactive),0.349 (inactive),0.225 (inactive),0.429 (inactive),-0.59,-0.148
O=C1O[C@@H](c2ccccc2)[C@@H](c2ccccc2)N2[C@@H](c3ccc(O)cc3)[C@]3(C(=O)Nc4ccccc43)[C@@H](C(=O)N3CCCCCCC3)[C@H]12,-0.871,0.616,0.404,-0.391,-2.29,-1.79,0.145 (inactive),-0.659,0.0147,-1.09 (inactive),0.305,0.189 (inactive),-1.05 (inactive),0.0791 (inactive),1.34 (inactive),1.19 (inactive),0.36 (inactive),-1.16 (inactive),-1.01,0.613
C=C(CCCC)C(=O)CC[C@@H](OC(=O)c1ccccc1-c1ccccc1C(=O)O)c1ccc(CO)o1,-0.64,0.498,0.102,0.227,-0.91,-1.24,-0.26 (inactive),0.479,-0.0259,-0.476 (inactive),0.0232,-0.712 (inactive),0.225 (inactive),-2.93 (inactive),1.32 (inactive),-0.279 (inactive),-0.079 (inactive),-0.218 (inactive),-0.0459,0.0842
COCCOC(=O)N1C(=O)[C@@]2(c3cc(C#CC4=CCCCC4)ccc31)[C@H](c1ccc(OCCO)cc1)N1[C@H](c3ccccc3)[C@H](c3ccccc3)OC(=O)[C@H]1[C@@H]2C(=O)Nc1nc2ccccc2s1,0.642,0.0841,-0.153,-0.381,-0.259,-2.79,-0.216 (inactive),-0.932,-1.63,-0.057 (inactive),1.16,1.65 (inactive),-0.396 (inactive),0.123 (inactive),3.34 (inactive),2.68 (inactive),-0.169 (inactive),0.422 (inactive),0.584,0.061
CC(C)[Si]1(C(C)C)O[C@@H](c2ccccc2)c2cc(-c3ccc(-c4ccc(Cl)c(Cl)c4)o3)nc(CCc3ccccc3)c21,-0.516,-0.694,0.433,-3.02,-3.72,-1.95,-1.72 (inactive),-0.965,-1.91,-0.748 (inactive),-0.662,-3.29 (inactive),-0.701 (inactive),-0.231 (inactive),0.726 (inactive),0.144 (inactive),0.231 (inactive),-0.0564 (inactive),-0.622,-0.27
CCOC(=O)C1=CC[C@@H](c2cccc(Cl)c2)N(S(=O)(=O)c2ccc(C)cc2)[C@H]1c1ccc(C#N)cc1,0.384,-1.03,-0.474,-0.692,-0.704,1.38,0.0503 (inactive),-0.62,-1.29,1.27 (inactive),0.697,2.09 (inactive),-0.39 (inactive),0.21 (inactive),1.68 (inactive),0.834 (inactive),-0.905 (inactive),-0.314 (inactive),-1.42,-0.38
CC(C)CNC(=O)[C@@]1(C)c2ccccc2C(=O)N(C(C)C)[C@H]1c1ccc(CO)cc1,-0.238,-0.511,-0.178,0.0151,-0.847,-0.372,-0.638 (inactive),0.809,-0.481,-0.0586 (inactive),-0.174,-0.128 (inactive),-0.434 (inactive),-0.449 (inactive),-0.273 (inactive),-0.207 (inactive),-0.314 (inactive),-0.049 (inactive),-0.434,-0.135
CC(=O)NCCCC[C@@H]1NC(=O)[C@@H]2C[C@H](C(=O)NCc3ccc(F)cc3)[C@H](c3ccc(O)cc3)N2C1=O,-0.484,0.347,-0.797,-1.18,-0.556,1.28,0.58 (inactive),0.0286,0.28,0.361 (inactive),-0.0579,-0.462 (inactive),-0.276 (inactive),-1.13 (inactive),-0.226 (inactive),-0.985 (inactive),0.304 (inactive),-0.598 (inactive),0.473,0.105
